We go through six molecules from PubChem BioAssay.

The nature of assay [1]: liver-stage malaria parasite growth inhibition, primary screen, cell-based, HepG2, luciferase luminescence, HepG2 viability (AID 624349; in the data active = parasite load remaining mostly below about 12%, no sharp cut-off; inactive = mostly above about 10%;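 also: 100% = mean of DMSO negative control wells on the same plate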). The settings on record: P. berghei liver stage in HepG2, luciferase luminescence, concentration not given here; parasite load remaining: stronger effect = lower value; viability: measured here: HepG2 viability without parasites.
Assay [2] relates to Aerobactin synthetase IucA (Klebsiella pneumoniae). Description: IucA aerobactin synthetase inhibitors, biochemical, Tocris library, absorbance (AID 1345561).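 Also: 100% = enzyme without compound and 0% = no enzyme.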 The settings on record: purified IucA enzyme assay, absorbance (OD) read-out; stronger effect = lower value;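 tested at 8 µM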.
Assay [3] is described as follows: sensitizers of A549 cells to miR-34 induction, primary screen, imaging, A549 dox-inducible miR-34, nuclei and caspase counts (AID 1347080;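 active = compounds whose cell count with miR-34 switched on is under 0.7 times the count with it off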). The settings on record: A549 miR-34 inducible, Hoechst nuclei count, 48 h.
A short description of assay [4]: modifiers of HSF1 nuclear foci, imaging, Selleck Cancer Library (AID 1347162; in the data active = plate-normalised HSF1 focus index below about 0.46). The settings on record: human cells, at 10 µM; SSMD: measured here: HSF1 foci SSMD mean; cell count: measured here: cell number; plate-normalised HSF1 focus index: stronger effect = lower value.
Assay [5] can be described thus: survival rescue of mitochondrial mutant cells in low glucose, primary screen, MELAS cybrids, Rieske KO mouse fibroblasts, CellTiter-Glo (AID 1508586).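 Also: z relative to plate mean and SD of compound and empty wells.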 In general terms: In ATP-based viability assays light output follows the ATP content of the culture.
A short description of assay [6]: viability rescue of complex I mutant cybrids, primary screen, cell-based, galactose medium, ATP luminescence (AID 1645843;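 active = z-score of at least 1.8 in each of two replicates, scored against plate mean and spread of sample wells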;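 also: positive z means more ATP and so rescue of galactose-driven cybrid death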). The settings on record: complex I mutant cybrid cells, 72 h, stronger effect = higher value.
For assay [7], the system named is Hepatitis C virus NS3 helicase. In words: HCV NS3 helicase inhibitors, primary screen, biochemical, fluorescence polarization, LOPAC1280 library (AID 687035; in the data active = inhibition above about 37%). The settings on record: Purified HCV NS3 helicase, Cy5-dT15 ssDNA binding fluorescence polarization; stronger effect = higher value; concentration not given here.
The nature of assay [8]: Cy5 fluorescence quenching or enhancement artefacts, artefact control for HCV NS3 helicase inhibitor project, biochemical, LOPAC1280 (AID 687037). The settings on record: Cy5-DNA-NS3h complex fluorescence interference counterscreen. Background: Counterscreens check selectivity or assay interference.
Assay [9] can be described thus: phospholipid biosynthesis inhibitors in animal cells, primary screen, cell-based, LOPAC library, screen 4 (AID 1347384). The settings on record: phospholipid biosynthesis inhibition screen, at 10 µM.
Assay [10] can be described thus: LFS_MB_P medulloblastoma growth inhibition, cell-based, chromothripsis tumors, cisplatin or BGB combos (AID 1671449; in the data active = inhibition above about 80%;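 also: cells exposed for 96 hours; 0% = vehicle DMSO and 100% = killing by high DMSO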). The settings on record: LFS_MB_P medulloblastoma cells.
A short description of assay [11]: HDN33 neuroblastoma growth inhibition, cell-based, chromothripsis tumors, cisplatin or BGB combos (AID 1671450; in the data active = inhibition above about 80%;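 also: cells exposed to compound for four days; 0% = vehicle DMSO and 100% = cell killing by high DMSO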). The settings on record: HDN33 neuroblastoma cells, stronger effect = higher value.
The nature of assay [12]: ICB984 medulloblastoma cell growth inhibition, synergistic combos for chromothripsis tumors, cisplatin or BGB combos (AID 1671451).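 Also: cells exposed for 96 hours before readout; 0% = vehicle DMSO and 100% = killing by high DMSO.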 The settings on record: ICB984 medulloblastoma cells, drug combinations, stronger effect = higher value.
A short description of assay [13]: HTB85 osteosarcoma cell growth inhibition, synergistic combos for chromothripsis tumors, BGB or cisplatin IC20 combos (AID 1671453; in the data active = inhibition above about 80%;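 also: cells exposed for 96 hours before readout; 0% = vehicle DMSO and 100% = high DMSO killing control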). The settings on record: HTB85 osteosarcoma cells, drug combinations, stronger effect = higher value.
Assay [14] is described as follows: MDA-MB-436 breast carcinoma cell growth inhibition, synergistic combos for chromothripsis tumors, BGB or cisplatin combos (AID 1671458).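 Also: cells exposed for 96 hours; 0% = vehicle DMSO and 100% = killing by high DMSO.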 The settings on record: MDA-MB-436 breast carcinoma growth inhibition, drug combinations, stronger effect = higher value.
The nature of assay [15]: growth inhibition of BT084 medulloblastoma cells, cell-based, ICGC_MB145, cisplatin and BGB IC40 combos (AID 1671461; in the data active = inhibition above about 80%;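 also: cells exposed to drugs for 96 hours; 0% = vehicle DMSO and 100% = high DMSO full killing control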). The settings on record: drug combinations, stronger effect = higher value.
Assay [16] can be described thus: growth inhibition of RCMB18 medulloblastoma cells, cell-based, cisplatin and BGB IC40 combos (AID 1671462; in the data active = inhibition above about 80%;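 also: cells exposed to compound for four days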). The settings on record: stronger effect = higher value.
The mark [17] stands for this setting: stronger effect = lower value, cell number ratio, induced over uninduced.
Setting [18] is: measured here: relative caspase fold change +Dox/-Dox.
Where [19] appears, read: measured here: total cells with miR-34 induction, stronger effect = lower value.
Setting [20] is: measured here: total cells without miR-34 induction.

“And” between values parts separate entries of the source, which are not always exact repeats. Equal entries are not always repeated. The source made the active and inactive calls. Unless noted, no rule for the calls is given here.

Broadly, the viability is a read-out of living cells in per cent, often relative to untreated cells. The term remaining activity denotes the signal under treatment as a percentage of the control signal. On to `Oc1ccc(Nc2nc(-c3ccc(Cl)cc3)cs2)cc1`, for which the parasite load remaining in assay [1] was 34.6% (inactive). In assay [1], this molecule returned a viability of 65.5%. The remaining activity in [2] is 89% (inactive). The fold change in assay [3] (setting [17]) is 0.947 (inactive) and 0.904 (inactive) and 0.869 (inactive); in assay [3] (setting [18]), 0.378 and 0.549 and 1.23. For the same molecule, the cell count in assay [3] (setting [19]) is 4850 and 4920 and 2840; in assay [3] (setting [20]), 5120 and 5440 and 3260; in [4], 6680. This molecule also gave an SSMD in assay [4] of 1.25. In [4], the plate-normalised HSF1 focus index was 1.08 (inactive). For the same molecule, the z-score in [5] (MELAS cybrid survival, CellTiter-Glo 48 h, stronger effect = higher value) was -0.306; in assay [5] (Rieske KO mouse fibroblast survival, CellTiter-Glo 72 h), 2.78; in assay [6], -0.695 (inactive).

On to `COc1ccc(Nc2nccc(NCCO)n2)cc1`, for which, in [2], the remaining activity was 124% (inactive). In addition, the fold change in assay [3] (setting [17]) is 0.983 (inactive) and 0.953 (inactive); in assay [3] (setting [18]), 2.19 and 1.76. In addition, the cell count in [3] (setting [19]) was 6220 and 9200; in assay [3] (setting [20]), 6320 and 9660. For the same molecule, the z-score in assay [6] is -0.315 (inactive).

Regarding `Cc1ccccc1C(=O)c1ccc(Nc2ccc(Br)cc2N)cc1Cl`, the parasite load remaining in assay [1] is 40.9% (inactive). Moreover, the viability in [1] is 76.7%. The remaining activity in assay [2] was 120% (inactive). Further, the fold change in assay [3] (setting [17]) is 0.938 (inactive); in assay [3] (setting [18]), 1.33. Moreover, the cell count in [3] (setting [19]) was found to be 6770; in [3] (setting [20]), 7220. Besides, in [6], the z-score is -0.695 (inactive).

On to `CN(CCOc1ccc(-c2ccc3c(c2)OCO3)cc1C(C)(C)C)CC(=O)O`, for which the remaining activity in assay [2] was 102% (inactive). For the same molecule, the fold change in assay [3] (setting [17]) is 0.865 (inactive); in assay [3] (setting [18]), 1.03. The results for the cell count in [3] (setting [19]) and in [3] (setting [20]) were 7520 and 8690, respectively. Besides, the z-score in [6] is -0.035 (inactive).

As a reminder, the inhibition is the drop in the measured response relative to a control, in per cent. With `COc1cc(SC)ccc1C(=O)N1CCC(Cc2ccccc2)CC1`, the parasite load remaining in assay [1] is 38.9% (inactive). In addition, the viability in assay [1] turned out to be 67%. Moreover, the inhibition in assay [7] is 1% (inactive). The fluorescence ratio (interference) in assay [8] was 1 (inactive). Moreover, the remaining activity in assay [2] is 78.3% (inactive). Besides, the fold change in assay [3] (setting [17]) was 1.03 (inactive) and 0.864 (inactive); in assay [3] (setting [18]) it was 0.962 and 1.6. The cell count in assay [3] (setting [19]) is 7280 and 6350; in assay [3] (setting [20]) it was 7040 and 7350. In [9], the outcome was inactive. Moreover, the z-score in assay [6] was -0.91 (inactive) and -0.635 (inactive).

Consider `O=c1ncccn1[C@@H]1O[C@H](CO)[C@@H](O)[C@H]1O`, for which the remaining activity in assay [2] is 115% (inactive). Further, the fold change is 1 (inactive) in assay [3] (setting [17]) and 1.17 in assay [3] (setting [18]). In addition, the cell count in [3] (setting [19]) came out at 7460; in assay [3] (setting [20]), 7440. Further, the z-score in assay [6] is -0.025 (inactive). Moreover, the inhibition in assay [10] (at 0.5 µM, stronger effect = higher value) is 94.5% (active); in assay [10] (measured here: combination with BGB IC20, at 0.005 µM) it was -19.6%; in assay [10] (measured here: combination with BGB IC40, at 0.005 µM), -15.6%; in assay [10] (measured here: combination with BGB IC40, at 0.05 µM), -21.7%; in assay [10] (measured here: combination with cisplatin, at 0.5 µM, stronger effect = higher value), 116%; in [10] (measured here: combination with cisplatin, at 5 µM, stronger effect = higher value) it was -26.6%. Also, the inhibition in assay [11] (BGB combo, at 5 µM) is -58.6%; in assay [11] (at 0.5 µM), -38.5% (inactive); in [11] (cisplatin combo, at 5 µM) it was -44.1%; in [11] (measured here: with BGB IC20 combination, at 0.5 µM) it was -41.3%; in assay [11] (measured here: with cisplatin IC20 combination, at 0.5 µM) it was -33.1%; in assay [11] (single agent, at 5 µM), -32.1%. Further, the inhibition in assay [12] (BGB IC20 combo, at 0.005 µM) is 4.35%; in [12] (BGB IC40 combo, at 0.005 µM), -50.2%; in assay [12] (BGB IC40 combo, at 0.05 µM) it was -18%; in [12] (at 0.5 µM), -16.8% (inactive); in assay [12] (cisplatin combo, at 0.05 µM), -22.2%; in assay [12] (cisplatin combo, at 0.5 µM), -22.8%. The inhibition in assay [12] (cisplatin combo, at 5 µM) was -30.8%; in [12] (measured here: 5 uM single agent, at 5 µM), -3.85%; in assay [13] (at 0.5 µM) it was -26.7% (inactive); in assay [13] (measured here: with BGB IC20, at 0.5 µM), -35%; in [13] (measured here: with BGB IC20, at 5 µM) it was -20.6%; in assay [13] (measured here: with cisplatin IC20, at 0.5 µM), -23.7%. The inhibition in [13] (measured here: with cisplatin IC20, at 5 µM) is -31.4%; in [13] (single agent, at 5 µM), -19.2%; in assay [14] (at 0.5 µM) it was -13.6% (inactive); in assay [14] (measured here: BGB combination, at 0.5 µM) it was -17.7%; in assay [14] (measured here: BGB combination, at 5 µM), -15.1%; in assay [14] (measured here: cisplatin combination, at 0.5 µM), -10.4%. Further, the inhibition in assay [14] (measured here: cisplatin combination, at 5 µM) was -7.02%; in [15] (at 0.5 µM), -5.93% (inactive); in [15] (cisplatin combination, at 0.5 µM) it was -27.2%; in [15] (cisplatin combination, at 5 µM) it was -19.4%; in assay [15] (measured here: BGB IC40 combination 0.05 uM, at 0.05 µM), -6.16%; in assay [15] (single agent, at 5 µM) it was -11.2%. The inhibition in assay [16] (at 0.5 µM) is -16.2% (inactive); in [16] (cisplatin combo, at 5 µM) it was -19.8%; in [16] (measured here: BGB IC40 combination, at 0.05 µM), 3.99%; in assay [16] (measured here: combination with cisplatin, at 0.5 µM), -35.7%; in assay [16] (single agent, at 5 µM), -29.5%.
